Outcome and Potency data for eight compounds are collected here from PubChem BioAssay (NCATS).

What all share (experiment): qHTS assay to identify novel small-molecules to repurpose for Merkel cell carcinoma treatment (AID 1296009); also: nearly all actives have a fitted effect of over 60% in size
(qHTS replaces the single test concentration by a dilution series.)

In one assay the test system is HACAT. The following applies: MCC and control cell lines, CellTiter-Glo viability, 72 h; at 44.8 µM (top of the series) unless noted. The gist of the method:
(§1)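 qHTS format: cells treated with library compounds in DMSO across 8 (NPC) or 11 (MIPE) concentrations. Readout after 72 hr at 37 degree celsius was CellTiter-Glo luminescence.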

The subject of another assay is MCC-13. The following applies: MCC and control cell lines, CellTiter-Glo viability, 72 h; series mostly up to 46 µM. Summed up:
as §1

For another assay, the system named is MCC-26. The following applies: MCC and control cell lines, CellTiter-Glo viability, 72 h; series mostly up to 46 µM. Summed up:
as §1
A general note: Cellular ATP, detected with luciferase, serves as a proxy for viable cell number.

A further assay concerns MKL-1. The conditions noted are these: MCC and control cell lines, CellTiter-Glo viability, 72 h; series mostly up to 46 µM. Summed up: as §1
The test system of a further assay is UISO. The following applies: MCC and control cell lines, CellTiter-Glo viability, 72 h; series mostly up to 46 µM. Summed up:
as §1

For another assay, the system named is MKL-2. The following applies: MCC and control cell lines, CellTiter-Glo viability, 72 h; series mostly up to 46 µM. Summed up:
as §1

The next assay has as its system WaGa. The conditions noted are these: MCC and control cell lines, CellTiter-Glo viability, 72 h; series mostly up to 46 µM. Summed up: as §1

Results filed as inconclusive are left out. Active and inactive are the calls of the source. Calls follow the shape of the dose curve; as a rule, active = well fitted inhibition curve with a large enough effect; inconclusive = small, poorly fitted or top-dose-only effect; inactive = flat fitted curve, though single readings scatter.
Potency is read from the fitted curve at half-maximal effect.

Regarding `O=C(O)CCC1CCC(c2cc(F)ccc2F)(S(=O)(=O)c2ccc(Cl)cc2)CC1` (configuration not stated), the compound was called inactive in the assay with HACAT. In addition, the Potency result in the assay on MCC-13, in the assay on MCC-26, with MKL-1 and in the assay with UISO was “inactive” throughout.

`Cc1c(O)cccc1C(=O)N[C@@H](CSc1ccccc1)[C@H](O)CN1C[C@H]2CCCC[C@@H]2C[C@@H]1C(=O)NC(C)(C)C`: the Potency entry in the assay on MCC-13, with MCC-26, in the assay with MKL-1 and in the assay on MKL-2 was “inactive” throughout.

Regarding `CC(C)n1cnc2c(NCCCCCCNC(=O)OC(C)(C)C)nc(NCCO)nc21`, the Potency result in the assay with MCC-13, in the assay with MCC-26, in the assay on MKL-1, in the assay on MKL-2 and in the assay on UISO was “inactive” each time.

Take `CC(C)C(=O)Nc1ncc(-c2cc(C(F)F)nn2-c2c(Cl)cccc2Cl)s1`: the Potency result in the assay on MKL-1 and in the assay on WaGa was “inactive” throughout.

`COc1cccc2c1CCCC2CCCN1CCN(C2CCCCC2)CC1` (configuration not stated): the Potency entry in the assay with MCC-13, in the assay on MCC-26 and with MKL-1 was “inactive” each time.

As to `C[N+](C)(C)CC(=O)O`, the Potency entry with MCC-13, with MCC-26, with MKL-1, in the assay on MKL-2, in the assay on UISO and with WaGa was “inactive” each time.

Regarding `CC1(C)O[C@H]2C[C@@H]3[C@H]4CCC5=CC(=O)C=C[C@]5(C)[C@@]4(F)[C@@H](O)C[C@]3(C)[C@]2(C(=O)CO)O1`, the Potency result in the assay on MCC-13, in the assay on MCC-26 and in the assay with UISO was “inactive” throughout. The Potency is 18.7 µM (active) with MKL-1 and 13.2 µM (active) with WaGa.

For `CC1(C)CCC2=C(O1)c1ccccc1C(=O)C2=O`, the compound was classed as inactive in the assay with HACAT. In the assay on WaGa, the Potency was 26.4 µM (active).
